Common to all, as to assay: NCI-60 one-dose screen, 48 h (100 = growth as untreated, 0 = no growth, -100 = all killed)
Common to all, as to conditions: 10 µM unless noted

The test system of assay [1] is RPMI-8226 leukemia.
The test system of assay [2] is OVCAR-8 ovarian.
Assay [3] relates to OVCAR-5 ovarian.
Assay [4] has as its system OVCAR-4 ovarian.
The test system of assay [5] is SK-OV-3 ovarian.
In assay [6] the test system is IGROV1 ovarian.
The subject of assay [7] is OVCAR-3 ovarian.
Assay [8] concerns HS 578T breast.
Assay [9] concerns NCI/ADR-RES ovarian.
The test system of assay [10] is T-47D breast.

Drawing on PubChem BioAssay (NCI), this text covers growth for twelve molecules.

The panel holds about 83,000 compounds, 20% with a hit somewhere; the sample as a whole holds those more often.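 Growth was measured after 48 h exposure to one concentration of compound in 96-well plates. Values under 10 count as active.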 Unmarked numbers belong to inactive results. Calls of active or inactive are those of the source.

As for `C=C1C(=O)O[C@H]2[C@H]1CC/C(COC(=O)n1ccnc1)=C\CC[C@@]1(C)O[C@@H]21`, the growth in [1] was 85.3%; in assay [2] it was 99.8%; in assay [3], 117%; in [4] it was 103%; in assay [5] it was 102%; in assay [6], 77.7%. For the same molecule, the growth in assay [7] was 57%; in [8] it was 99.2%; in assay [9], 102%; in [10], 78.2%.
Consider `CCSc1ccc(C2C(Br)C(=O)N2c2cc(OC)c(OC)c(OC)c2)cc1` (stereo not given), for which the growth in assay [1] was 9.73% (active); in [2], 17.4%; in assay [3], 31.1%; in assay [4], 38.3%; in assay [5] it was 21.8%; in assay [6], 29.1%. Further, the growth in assay [7] was 3.63% (active); in assay [8] it was 8.62% (active); in assay [9], 14%; in [10], 67.4%.
`C=C1C(=O)O[C@H]2[C@H]1CC/C(COC(=O)NCC(=O)Nc1ccc(OC)c(C(N)=O)c1O)=C\CC[C@@]1(C)O[C@@H]21`: the growth in assay [1] is 2.96% (active); in assay [2] it was 75.3%; in assay [3], 102%; in assay [4], 68.3%; in assay [5] it was 100%; in assay [6], 21.6%. Moreover, the growth in assay [7] is 25.7%; in [8], 89.3%; in assay [9], 104%; in [10], 34.4%.
With `COC(=O)c1cncc(C(=O)Nc2ccc(-n3cnc4ccccc43)cc2)c1`, the growth in [1] was 74.5%; in [2] it was 97.2%; in [3], 101%; in assay [4] it was 107%; in assay [5], 108%; in [6], 90.5%. Further, the growth was 108% in assay [7], 107% in [8], 94.9% in assay [9] and 74.8% in assay [10].
Take `O=C(/C(=C/c1ccc([N+](=O)[O-])cc1)SCc1ccc(F)cc1)c1ccc(Cl)cc1`: the growth in assay [1] was -16% (active); in [2], 66.2%; in assay [3], 95%; in [4], 57.8%; in [5], 74.8%; in assay [6] it was 53.8%. Besides, the growth in assay [7] was 70.5%; in assay [8] it was 27.1%; in [9] it was 53%; in [10] it was 49.3%.
Consider `FC(F)(F)c1ccc2c(Nc3cccc(C4CC(c5ccccc5)=NN4c4ccc(Cl)cc4)c3)ccnc2c1` (stereo not given), for which the growth is -19.5% (active) in assay [1]; 29.8% in [2]; 95.5% in assay [3]; 66.6% in assay [4]; 80.9% in assay [5]; 20.1% in assay [6]. For the same molecule, the growth was 19.5% in assay [7], 84.8% in assay [8], 35.3% in assay [9] and 61.9% in assay [10].
On to `COc1ccc(OCC(=O)OC(C)C)cc1`, for which the growth in assay [1] is 106%; in assay [2] it was 105%; in [3], 99.6%; in assay [4] it was 101%; in assay [5], 112%; in assay [6], 103%. Also, the growth in assay [7] is 99.1%; in [8] it was 100%; in assay [9] it was 93.3%; in assay [10], 101%.
Consider `CC1=C(CCCOC(=O)NCCCl)C2=C(C)C3(CC3)[C@@](C)(O)C(=O)C2=C1`, for which the growth is 80% in assay [1]; 36.9% in assay [2]; 28.1% in assay [3]; 14.6% in [4]; -13.7% (active) in [5]; 4.17% (active) in assay [6]. Also, the growth in assay [7] is 2.71% (active); in assay [8] it was 99.8%; in [9], 29.2%; in [10], 16%.
Consider `C=C(C)[C@@H]1CC[C@]2(C(=O)N=C=S)CC[C@]3(C)[C@H](CC[C@@H]4[C@@]5(C)CCC(=O)C(C)(C)[C@@H]5CC[C@]43C)[C@@H]12`, for which the growth in assay [1] is 16.1%; in assay [2], 24.3%; in [3], 49.1%; in assay [4] it was 31.4%; in assay [5], 14.7%; in [6] it was 66.2%. Moreover, the growth in assay [7] was 25.7%; in assay [8] it was 33%; in assay [9] it was 28.2%; in [10] it was 18.1%.
Consider `C=C(C)[C@@H]1CC[C@]2(C(=O)O)CC[C@]3(C)[C@H](CC[C@@H]4[C@@]5(C)C[C@@H](CC#Cc6ccccc6)C(=O)C(C)(C)[C@@H]5CC[C@]43C)[C@@H]12`, for which the growth in [1] was 15.3%; in assay [2], 26.5%; in assay [3], 65.4%; in assay [4], 41.3%; in [5] it was 42.9%; in assay [6], 61.1%. Moreover, the growth in assay [7] is 17.9%; in assay [8], 55.4%; in assay [9], 42.1%; in assay [10], 22.5%.
As for `Cc1ccc(-c2nc(C#N)c(S(=O)(=O)N(C)CCO)o2)cc1`, the growth is 27.7% in [1]; 67.4% in assay [2]; 92% in [3]; 105% in assay [4]; 102% in [5]; 60.5% in assay [6]. The growth in [7] was 42.3%; in assay [8], 99.3%; in [9] it was 96.7%; in [10], 67.3%.
Turning to `Cc1nnc(/N=C2\NC(=O)/C(=C/c3ccsc3)S2)s1`, the growth in assay [1] is 94%; in assay [2] it was 104%; in [3] it was 107%; in assay [4] it was 90.6%; in [5], 89.5%; in [6], 90.7%. The growth was 93.3% in [7], 96.4% in [8], 94.8% in assay [9] and 84.4% in assay [10].
